Shown are actives, neighbours in structure and some others; about 2.8% of the full set was active somewhere.
TROY NFkB inh = TROY signaling inhibition. 360,000 tested, 0.98% active. inhibition, % at 10 µM. Q293 LMP1-TROYcd NF-kB luciferase reporter, 4 h;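 active means compounds whose plate-normalised and pattern-corrected inhibition of the luciferase reporter signal at the single screening dose is 50% or more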
PAX8 inh HTS = lowers PAX8-driven luciferase in RMG-I cells; inhibition, % at 12.6 µM; 360,000 tested, 1.2% active; AID 652154; RMG-I TPO-luciferase reporter, SteadyGlo, 24 h;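 active means mean replicate inhibition at least 60% with every replicate also reaching 60%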;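 further: luciferase light reporting Pax8 driven TPO promoter activity; plate controls were median of neutral control wells for no effect and mitoxantrone controls for full effect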
LGR2 inh = Drosophila LGR2 receptor signaling inhibition; HEK293 LGR2, CRE-luciferase, bursicon-stimulated, 4 h; inhibition, % at 9.99 µM; 380,000 tested, 0.35% active; AID 720647;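 active means drop in luminescence signal, shown as inhibition above about 50% in the replicate tests, limit read from the data, passing the limit was not always enough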;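 further: agonist challenge used bursicon conditioned medium at about half maximal strength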
EWS-Fli inh = blocks EWS/Fli oncoprotein-driven transcription. A673 NR0B1-luciferase reporter, viability-normalised. inhibition, % at 12.6 µM. 350,000 tested, 0.67% active;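 active means mean inhibition of at least 50% after viability correction, with every replicate also passing that limit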;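 further: firefly luciferase signal divided by Alamar Blue viability fluorescence both relative to DMSO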
TWEAK Fn14 block = blocks TWEAK-Fn14 interaction in a reporter cell assay; TWEAK-stimulated Fn14 reporter cells, luciferase luminescence, 8 h; inhibition, % at 10 µM; 360,000 tested, 2% active; AID 1159606; in the data active means inhibition above about 50%
Active calls of the source: *; ? = inconclusive; nt = no result given.

SMILES | TROY NFkB inh | PAX8 inh HTS | LGR2 inh | EWS-Fli inh | TWEAK Fn14 block
CSc1ccccc1C(=O)N1CCc2ccc(NC(=O)c3ccccn3)cc2C1 | 74* | -101 | 7 | -33 | 60*
CN(C)C(=O)c1cccc(-c2ccc([C@H]3[C@@H](C#N)N(C(=O)C4CCC4)[C@@H]3CO)cc2)c1 | nt | 12 | -6 | 4 | nt
C[C@@H]1CN([C@@H](C)CO)C(=O)c2cc(NC(=O)Nc3ccc(C(F)(F)F)cc3)ccc2O[C@@H](C)CCCCO[C@@H]1CN(C)Cc1ccc(C(F)(F)F)cc1 | nt | -21 | 5 | -7 | nt
O=C(Cc1nnc(NC(=O)c2ccccc2)s1)N/N=C/c1ccco1 | -2 | 132* | nt | -35 | -2
Cc1ccc(C(=O)Nc2nc3ccccc3[nH]2)cc1 | 71* | 81* | 89* | 78* | 97*
COc1cccc(NC(=O)N[C@@H]2C=C[C@@H](CC(=O)Nc3ccc(-c4ccccc4)cc3)O[C@@H]2CO)c1 | nt | nt | 1 | nt | nt
C[C@@H]1CCCCO[C@@H](CN(C)Cc2ccncc2)[C@H](C)CN([C@H](C)CO)C(=O)c2cc(NC(=O)Nc3ccc(C(F)(F)F)cc3)ccc2O1 | nt | 99* | 11 | 14 | nt
O=C(N/N=C\c1c(O)ccc2ccccc12)c1ccc(O)cc1 | 1 | ? | 16 | -13 | -2
CCCCNc1nc(NCc2ccccc2)nc2ccccc12 | 55* | 30 | 33 | 19 | 34
C=CC[C@H](CC(=O)N(CCO)Cc1ccccc1)C(=O)N[C@@H](COC(=O)[C@H](CC=C)CC(=O)OC(C)(C)C)Cc1c[nH]c2ccccc12 | 24 | 103* | 26 | 3 | 27
C=CCn1c(SCC(=O)c2[nH]c(C)c(C(C)=O)c2C)nnc1-c1ccncc1 | 7 | nt | nt | nt | 9
Cc1noc(C)c1NC(=O)N[C@H]1CC[C@H](CCNC(=O)C2CCCCC2)O[C@@H]1CO | nt | -11 | -2 | -11 | nt
CC(=O)c1cccc(S(=O)(=O)N2CCC(C(=O)Nc3cccc(C(=O)NC4CC4)c3)CC2)c1 | 62* | -5 | 2 | 0 | -17
Fc1ccc(NC(=S)Nc2ccc(Br)cc2)cc1 | -26 | -2 | -10 | nt | 5
COc1ccccc1S(=O)(=O)N(C)C[C@H]1Oc2cc(C#CCC(C)C)ccc2S(=O)(=O)N([C@H](C)CO)C[C@@H]1C | nt | nt | 10 | 19 | nt
COc1ccc(NC(=O)Nc2ccc3c(c2)C(=O)N([C@H](C)CO)C[C@H](C)[C@@H](CN(C)C(=O)NC(C)C)OCCCC[C@H](C)O3)cc1 | nt | -14 | -11 | 6 | nt
CCC(=O)Nc1ccc2c(c1)OC[C@@H](C)N(Cc1cccnc1)C[C@H](C)[C@H](OC)CN(C)C2=O | nt | -5 | 13 | -7 | nt
O=C1CC(c2ccc3c(c2)OCCO3)Oc2ccc([N+](=O)[O-])cc21 (configuration not stated) | 85* | -133 | -31 | -20 | 98*
O=C(COC(=O)C1CC(=O)N(c2ccc3c(c2)OCCO3)C1)Nc1ccc2c(c1)CCC2 (configuration not stated) | 10 | nt | -1 | nt | 65*
CCN1CC2([N+](=O)[O-])CC=C(OC)C([N+](=O)[O-])(C1)C2 (configuration not stated) | -18 | -8 | 5 | nt | 73*
Cc1ccccc1S(=O)(=O)N1CCCCN2[C@H](CO)[C@@H](c3ccc(-c4ccccc4)cc3)[C@H]2C1 | nt | 43 | nt | 19 | nt
O=C(/C=C/Nc1ccc(F)cc1F)c1cccs1 | 10 | 8 | 79* | nt | 60*
O=C(Nc1ccc(NC(=O)C2CC2)cn1)c1ccccc1 | 35 | -16 | 20 | 14 | 54*
COCCn1c(C)cc(C(=O)COC(=O)C23CC4CC(CC(O)(C4)C2)C3)c1C | 65* | nt | nt | nt | 76*
C[C@H](CO)N1C[C@H](C)[C@@H](CN(C)S(=O)(=O)c2ccc(Cl)cc2)OCCCC[C@H](C)Oc2ccc(NC(=O)Nc3ccc(F)cc3)cc2C1=O | nt | 46 | 10 | 23 | nt
SMILES | TROY NFkB inh | PAX8 inh HTS | LGR2 inh | EWS-Fli inh | TWEAK Fn14 block
CC(C)=NNc1ncnc2nc[nH]c12 | -20 | 70* | nt | -2 | -2
Cc1noc(C)c1NC(=O)Nc1ccc2c(c1)C(=O)N(C)[C@@H]1CC[C@H](CC(=O)N(C)C)O[C@H]1CO2 | nt | -10 | 1 | 2 | nt
Brc1ccc(-c2ncc(-c3ccccc3)cn2)cc1 | -9 | nt | nt | nt | 52*
C=CCn1c(SCC(C)=O)nc2scc(-c3ccco3)c2c1=O | -5 | 7 | -11 | 8 | 38
CCn1c(C)nc2cc(C(=O)NNC(=O)c3ccc(C)cc3)ccc21 | 78* | -101 | -73 | -66 | 72*
CCCNC(=O)[C@@H]1[C@@H](CO)[C@@H]2Cn3c(ccc(-c4ccccc4F)c3=O)[C@H]1N2CCC | nt | nt | -6 | 9 | nt
CS(=O)(=O)Nc1ccc2c(c1)[C@H]1C[C@H](CC(=O)NC3CCCCC3)O[C@@H](CO)[C@H]1O2 | nt | 0 | -3 | -1 | nt
C[C@@H]1CN([C@H](C)CO)C(=O)c2cc(NC(=O)Nc3ccc(C(F)(F)F)cc3)ccc2O[C@@H](C)CCCCO[C@@H]1CN(C)Cc1ccccc1 | nt | 109* | 12 | 25 | nt
CN(C)c1ncnc2c1nnn2C1OC(CO)C(O)C1O (configuration not stated) | 5 | 91* | 5 | 26 | -11
C[C@@H]1CN([C@@H](C)CO)C(=O)c2cccc(NC(=O)Nc3ccc(C(F)(F)F)cc3)c2O[C@H]1CN(C)S(=O)(=O)c1cn(C)cn1 | nt | nt | -36 | -3 | nt
COc1ccc([C@H]2CC(=O)C=C(c3cc(Cl)ccc3C)C2)cc1 | -3 | 12 | 0 | 9 | 15
CC=Cc1ccc2n(c1=O)C[C@@H]1[C@@H](CO)[C@H](C(=O)NCCC)N(CC3CCOCC3)[C@H]21 (mixture of isomers) | nt | nt | 3 | -1 | nt
N#Cc1ccccc1CSc1ccc(-c2nc3ccccc3[nH]2)cn1 | 59* | nt | nt | nt | 59*
C(CCN1CCOCC1)CN1CCOCC1 | 64* | -26 | 3 | -5 | -9
COCc1cc(C)nc(SCC(=O)Nc2nc(C)cs2)c1C#N | 39 | -33 | 21 | 62* | 47
COc1ccc(C(=O)c2coc3ccc(OC(C)=O)cc23)cc1 | -4 | -164 | -20 | -34 | 57*
S=C(NCCC(c1ccccc1)c1ccccc1)Nc1cccc(Cl)c1 | 62* | nt | nt | nt | 29
CCC(=O)N(C)C[C@H]1Oc2cc(C#CCOC)ccc2S(=O)(=O)N([C@@H](C)CO)C[C@H]1C | nt | nt | 2 | -11 | nt
O=C1C=CCCN1C(=O)/C=C/c1ccccc1Cl | nt | -3 | nt | 62* | nt
